# Bioassay records from PubChem.
# Rows were chosen to be rich in hits. Some 3% of all compounds tested hit in one or more screens of this group.
# 12-LOX inh: ALOX12 (human) lipoxygenase inhibition; P18054; purified 12hLO, xylenol orange hydroperoxide absorbance; Potency, µM (titrated, usually from 108 µM), for the others: top-dose activity change, negative = inhibition, hits mostly inhibitors; 1.1% of 580,000 active; AID 1671190; active means well fitted inhibition curve with a large enough effect; inconclusive means small, poorly fitted or top-dose-only effect, or another doubt; inactive means no such curve, though single readings can be large or run the other way; further: potency means the concentration at half of the fitted maximal effect; on the % scale 0 is the no-effect control and ±100 the full control effect
#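 Hydroperoxide product was detected by ferrous iron/xylenol orange as the 573 to 405 nm absorbance ratio. Arachidonic acid at 40 uM (final) was turned over for 30 min at room temperature by 150 nM human 12hLO, pH 7.0 Hepes buffer, after 15 min compound preincubation.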
# BCR signal inh: chronic active BCR signaling inhibition; Potency, µM (top dose mostly 46.1 µM), without a hit: at the highest dose activity change, negative = inhibition, hits mostly inhibitors; 0.05% of 340,000 active; AID 493014; ABC-DLBCL IkBa-CBG/CBR reporter, luminescence ratio, 4 h; active means well fitted inhibition curve with a large enough effect in the signal ratio, with a control signal flat, not every such curve was filed as active; inconclusive means small, poorly fitted or top-dose-only effect, or effect the other way, or a change in a side signal; the % refers to the signal ratio;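 further: potency means the concentration at half of the fitted maximal effect; plate controls were basal doxycycline-induced cells for no effect and cells given 10 µM MG132 for full effect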
#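 Compounds up to 46 uM were incubated four hours with TMD8 cells whose green CBG68 luciferase is fused to IkappaBalpha; red CBR luminescence normalised the signal, and concentration-effect curves were fitted to fusion, red and ratio data.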
# ClpP mod: qHTS Assay for Activators of ClpP; ATP-dependent Clp protease proteolytic subunit (Bacillus subtilis (strain 168)), P80244; purified B. subtilis ClpP, FRET peptide cleavage, 20 min; Potency, µM (doses to about 57.5 µM), inactives show top-dose activity change, negative = active; 1.9% of 340,000 active; AID 651965, 2013; active means well fitted falling curve with a large enough effect; inconclusive means small, poorly fitted or top-dose-only effect; inactive means no such curve, though single readings can be large or run the other way; further: potency means the concentration at half of the fitted maximal effect; the source files actives as falling curves though it sought activators and does not explain the sign; nearly all actives have a fitted effect of over 65% in size
#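 Buffer: 100 mM Tris/HCl pH8, 100 mM KCl, 0.05% low protease BSA, 2.5% glycerol, 0.01% Tween-20. ClpP 10 microg/mL final; 20 min RT; delta FRET normalized to ADEP and DMSO controls.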
# hERG WT inh: inhibitors of human wildtype KCNH2 potassium channel; Q12809; U2OS, BacMam KCNH2, thallium flux FluxOr; hits give low values; activity change, % at 1.84 µM; 0.37% of 340,000 active; AID 720551;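 active means maximum activity change below -70%; inconclusive means maximum activity change between -70% and -50%; inactive means maximum activity change above -50%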; further: on the % scale 0 is the no-effect control and ±100 the full control effect
# Target sequence (Q12809 whole entry, looked up): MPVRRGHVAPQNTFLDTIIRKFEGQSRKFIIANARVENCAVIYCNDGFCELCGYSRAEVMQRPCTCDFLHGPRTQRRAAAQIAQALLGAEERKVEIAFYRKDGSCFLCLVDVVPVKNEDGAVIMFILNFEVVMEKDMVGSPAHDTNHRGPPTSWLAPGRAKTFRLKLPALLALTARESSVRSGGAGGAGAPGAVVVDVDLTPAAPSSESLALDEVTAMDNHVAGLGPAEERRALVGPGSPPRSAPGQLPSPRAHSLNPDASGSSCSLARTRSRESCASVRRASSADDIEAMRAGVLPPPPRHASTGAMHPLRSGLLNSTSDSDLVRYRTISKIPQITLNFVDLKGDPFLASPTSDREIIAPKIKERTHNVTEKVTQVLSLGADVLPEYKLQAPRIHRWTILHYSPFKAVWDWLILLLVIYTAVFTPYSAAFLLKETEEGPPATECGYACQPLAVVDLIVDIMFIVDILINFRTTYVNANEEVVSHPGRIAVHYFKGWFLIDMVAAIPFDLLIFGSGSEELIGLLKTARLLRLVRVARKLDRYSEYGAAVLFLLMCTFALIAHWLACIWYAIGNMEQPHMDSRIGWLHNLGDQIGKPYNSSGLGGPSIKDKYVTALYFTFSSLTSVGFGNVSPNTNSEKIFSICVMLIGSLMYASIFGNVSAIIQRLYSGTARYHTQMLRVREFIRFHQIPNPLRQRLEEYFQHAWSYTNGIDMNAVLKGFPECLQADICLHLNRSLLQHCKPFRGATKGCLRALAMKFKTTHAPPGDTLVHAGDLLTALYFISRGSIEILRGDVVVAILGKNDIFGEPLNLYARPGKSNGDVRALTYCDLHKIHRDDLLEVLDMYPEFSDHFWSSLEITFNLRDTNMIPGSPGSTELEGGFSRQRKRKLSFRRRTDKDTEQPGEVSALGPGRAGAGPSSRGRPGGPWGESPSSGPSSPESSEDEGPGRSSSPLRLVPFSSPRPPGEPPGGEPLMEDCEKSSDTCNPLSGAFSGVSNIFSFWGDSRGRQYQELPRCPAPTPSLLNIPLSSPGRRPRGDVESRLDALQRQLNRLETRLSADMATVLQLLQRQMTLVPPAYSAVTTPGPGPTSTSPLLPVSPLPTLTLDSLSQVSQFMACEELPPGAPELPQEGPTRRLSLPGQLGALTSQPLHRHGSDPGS
#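 U2OS cells transduced with wild-type KCNH2 virus are loaded with FluxOr dye for 45 min, and thallium flux is measured in kinetic reads before and after stimulation buffer. Rate constants are normalized to DMSO controls.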
# LDHA inh: blocks human lactate dehydrogenase A. activity change, % (values are at about 110 or 230 µM). purified LDHA, NADH/diaphorase-resazurin fluorescence; hits give low values. 0.15% of 480,000 active. P00338; in the data active means activity change below about -30%; inconclusive means mostly about -25% to -30%;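 further: plate controls were DMSO wells for no effect and wells without enzyme for full effect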
#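 LDH5 2 nM; NADH 0.06 mM, pyruvate 0.2 mM; 200 mM Tris pH 7.4, EDTA, Tween-20; 5 min RT. Detection: diaphorase 0.133 mg/mL + resazurin 37 µM, fluorescence ex540/em590 at 0 and 20 min; normalized to enzyme-free and DMSO wells.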
# KCNH2 3.1 inh: KCNH2 3.1 (human) potassium channel inhibition | U2OS KCNH2 3.1, thallium flux FluxOr; hits give low values | activity change, % (tested at about 1.8 µM) | 0.95% of 340,000 active | AID 720553;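 active means maximum activity change below -70%; inconclusive means maximum activity change from -70% to -50%; inactive means maximum activity change above -50%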;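 further: thallium influx rate constant from kinetic fluorescence after stimulation buffer; on the % scale 0 is the no-effect control and ±100 the full control effect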
#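 Normalized rate constant (relative to positive and negative DMSO controls) derived from a 2 min kinetic fluorescence read after stimulation; U2OS cells expressing the 3.1 isoform via virus at 1.77 x 10^8 /mL.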
# An asterisk follows results filed as active; ? = inconclusive; . = not tested or not shown; [ ] = dose if it differs, or a comment.
SMILES,12-LOX inh,BCR signal inh,ClpP mod,hERG WT inh,LDHA inh,KCNH2 3.1 inh
CN(C)CCCNC(=O)c1cc2cc(Cl)ccc2[nH]1,-21%,.,.,.,4,.
CCOC(=O)c1cnn(-c2nc(-c3ccc(C)cc3)cs2)c1C(F)(F)F,?,-1%,32µM*,-1,5,-34
COc1ccc(-c2ccc(CCC(=O)O)n2-c2ccccc2O)cc1,?,16µM*,-20%,-16,3,1
COc1ccc(CN2C(=O)CO[C@H]3CN(Cc4c[nH]c5ccccc45)C[C@H]32)cc1,40µM*,.,.,.,.,.
Fc1ccc(-c2cc(C(F)(F)F)nc(NCc3cccs3)n2)cc1,-3%,11%,32µM*,3,1,-12
COc1ccc(S(=O)(=O)N2CCN(C(=O)COc3ccc4c(C)cc(=O)oc4c3)CC2)cc1,0%,?,22µM*,6,-1,-2
CCCOC(=O)C(C#N)c1nc2ccccc2nc1Cl (stereo not given),18µM*,.,.,.,-6,.
CCCOc1ccc(-c2nc(C#N)c(NCCN(C)C)o2)cc1,-5%,.,.,.,-32*,.
O=C(c1ccc2nccn2c1)N1CCN(c2cnccn2)CC1,7%,.,.,.,.,.
COc1ccc(OC)c(C(=O)NC(CC(N)=O)c2ccc(NC(C)C)c([N+](=O)[O-])c2)c1 (stereo not given),3%,-7%,-18%,6,-2,24
C#CCOc1cccc(C2CC(=O)Nc3c2c(C)nn3-c2ncnc3nc[nH]c23)c1 (stereo not given),?,.,.,.,-3,.
CCN(CC(=O)Nc1cc(Cl)ccc1C)C(=O)c1cc([N+](=O)[O-])ccc1N1CCOCC1,?,4%,2%,-7,2,6
O=C(Nc1cccc2ccccc12)c1cc2c(cc1Br)OCO2,358%,11µM*,1%,-12,4,5
COc1ccc(C2NC(=O)c3sc(=S)n(-c4ccccc4)c3N2)cc1 (stereo not given),?,-5%,2%,-5,1,0
CCCn1c(=O)[nH]c(=O)c2c1nc(-c1ccccc1OC(F)F)n2CCOC,-4%,-4%,25µM*,-4,-10,3
O=C(O)c1cccc(NC(=S)N/N=C/c2ccc([N+](=O)[O-])cc2)c1,?,.,.,.,-1,.
COc1ccc(-n2c(COc3cccc(C)c3)n[nH]c2=S)cc1,8.9µM*,-1%,.,3,-7,7
O=C(COc1ccccc1)N1c2ccccc2Sc2ccccc21,-1%,1%,16µM*,1,1,.
Cc1ccc(C2Nc3ccccc3C(=O)N2Cc2ccco2)cc1 (stereo not given),?,0%,25µM*,-8,1,-1
COc1cc(C(=O)Nc2ccccc2NS(C)(=O)=O)cc(OC)c1OC,-4%,.,.,.,8,.
CCc1ccccc1N(C)S(=O)(=O)c1ccc(/C=C\c2onc(C)c2NC(=O)C2CC2)cc1,-9%,.,.,.,0,.
COc1ccccc1NC(=S)NCCSc1ccc(Cl)cc1,2%,?,2%,-2,-1,8
Brc1ccc(C=Nc2ccc(Nc3ccccc3)cc2)s1,.,9%,-1%,3,8,-9
Cc1c(Cl)cccc1N=C1NN=C(c2ccc3c(c2)CC(C)N3S(C)(=O)=O)CS1 (stereo not given),1%,.,.,.,0,.
COc1cccc(CN2c3ccccc3C3=C(C(c4ccccc4)C(C#N)=C(N)O3)S2(=O)=O)c1 (stereo not given),?,.,.,.,-1,.
SMILES,12-LOX inh,BCR signal inh,ClpP mod,hERG WT inh,LDHA inh,KCNH2 3.1 inh
COC(=O)c1sc2ccccc2c1-n1cccc1C(=O)C(=O)Nc1ccc(Cl)cc1,0%,?,14µM*,-3,-2,-27
CSc1ccc(C)c(C(=O)Nc2ccccc2C(C)C)c1,?,.,.,.,-4,.
O=C(OCC(=O)N1CCCC1)c1ccc(Cl)c([N+](=O)[O-])c1,-12%,7%,.,1,1,5
CCOc1ccc(-c2nc(C#N)c(NCC(C)C)o2)cc1,?,?,40µM*,1,0,3
NC(=O)C1CCN(C(c2ccccc2)c2nnnn2C2CCCC2)CC1 (stereo not given),7%,4%,-3%,-15,-8,-3
CCNC(=O)Cc1c(OC)ccc2cc(Br)ccc12,-3%,2%,-3%,-4,0,11
O=C(C[C@@H]1C[C@H]2O[C@H](CNCc3ccccc3Cl)[C@@H](O)[C@H]2O1)N1CCC(F)(F)C1,9%[176 µM],.,.,.,.,.
C=CCNC(=S)NNC(N)=S,8.9µM*,.,.,.,11,.
Cc1ccc(NC(=O)CSc2nc(=O)n(CCCN3CCOCC3)c3c2CCCC3)cc1F,-1%,0%,32µM*,-12,-1,6
COC(=O)c1[nH]c(C)c(/C(O)=C2\C(=O)C(=O)N(CCCn3ccnc3)C2c2cccc(OC)c2)c1C (stereo not given),?,.,.,.,-40*,.
Cc1cccc(OCC2(CNC(=O)c3cc(C)on3)C[C@@H](O)[C@@H](O)C2)n1 (stereo not given in full),114%[176 µM],.,.,.,.,.
CC(C)c1ccc2oc(-c3ccc(N)cc3O)nc2c1,35µM*,.,.,.,4,.
CC(C)Cn1cc(C(=O)N2CCOCC2)c2c3ccccc3n(C)c2c1=O,11%,-2%,16µM*,0,-12,2
Cc1ccccc1C1NC(=O)c2c(sc3c2CCN(Cc2ccccc2)C3)N1 (stereo not given),?,.,.,.,2,.
COc1ccc2c(C)c(CC(=O)Nc3ccc(C(C)=O)cc3)c(=O)oc2c1OC,7%,.,.,.,8,.
COc1ccc(CNC(=O)CCSc2nc(-c3ccc4c(c3)OCO4)cc(C(F)(F)F)n2)cc1,8%,-6%,7.9µM*,13,-2,12
C#CCOc1c(Br)cc(/C=C2/C(=O)ON=C2C)cc1OCC,11µM*,-3%,2%,1,-4,-19
CC1(C)CCC(=O)N2CC[C@H]3C[C@H](OC(=O)Nc4ccc5c(c4)OCO5)C[C@@H]1[C@H]32,5%,2%,1%,-10,3,-135*
CCN(CC)Cc1c(C(=O)N/N=C/c2ccc(OCc3ccccc3C)cc2)nnn1-c1nonc1N,4%,7%,-5%,-123*,-3,-96*
NS(=O)(=O)c1ccc(N/N=C/c2ccc(F)c(F)c2)c([N+](=O)[O-])c1,7%,.,.,.,6,.
